In PubChem BioAssay (Tox21):
Records with an inconclusive call do not appear. Where a call stands in place of a potency, no number is given. The source made the active and inactive calls. Calls follow the shape of the full dose curve.

Biological target: Muscarinic acetylcholine receptor M1 (Homo sapiens) (UniProt P11229)
Assay: Cholinergic receptor muscarinic 1 (CHRM1) small molecule antagonists, cell-based qHTS assay (AID 1963588); also: nearly all actives have a fitted effect of over 40% in size
Settings: CHRM1-CHO antagonist mode, calcium flux fluorescence; series mostly up to 61.5 µM
Outline: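 CHRM1-CHO calcium-flux assay, antagonist mode. Cells were seeded 18 h, dye-loaded 1 h at 37 C and given compound for 5 min at RT, then acetylcholine was added at 50nM. FDSS fluorescence was read 3 min; 15 concentrations, three runs.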
Potency is read from the fitted curve at half-maximal effect.

Sequence of Muscarinic acetylcholine receptor M1 (Homo sapiens) (P11229 whole entry, looked up): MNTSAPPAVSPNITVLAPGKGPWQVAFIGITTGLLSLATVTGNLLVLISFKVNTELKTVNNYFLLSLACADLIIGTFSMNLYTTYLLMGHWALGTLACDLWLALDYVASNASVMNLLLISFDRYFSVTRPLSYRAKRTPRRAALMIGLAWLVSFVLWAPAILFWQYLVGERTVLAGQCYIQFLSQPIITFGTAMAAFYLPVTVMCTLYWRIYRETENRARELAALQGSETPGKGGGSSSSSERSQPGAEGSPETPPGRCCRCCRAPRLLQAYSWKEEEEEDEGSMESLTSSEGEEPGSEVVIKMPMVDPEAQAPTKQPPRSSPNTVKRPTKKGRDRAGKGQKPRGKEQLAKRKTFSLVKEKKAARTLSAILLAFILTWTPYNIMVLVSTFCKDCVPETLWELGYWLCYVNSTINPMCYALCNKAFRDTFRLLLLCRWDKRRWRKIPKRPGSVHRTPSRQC

O=C(O)CCCCCCCCC(=O)O
Potency: inactive

C[Si](C)(C)N[Si](C)(C)C
Potency: inactive

CCCCOCCOC(=O)c1ccccc1C(=O)OCCOCCCC
Potency: inactive

C=CCNCC=C
Potency: inactive

C/C=C/c1ccc(OCC)c(O)c1
Potency: inactive

COC(=O)CCCC(=O)OC
Potency: inactive

CCCCCCCCCCCCCO
Potency: inactive

CC(C)OC(=O)COc1ccc(Cl)cc1Cl
Potency: inactive

CCOCCO
Potency: inactive

O=c1cc[nH]c(=O)[nH]1
Potency: inactive

c1ccc2cc3ccccc3cc2c1
Potency: inactive

CN(C)CCCN
Potency: inactive

CCC(=O)OC/C=C/c1ccccc1
Potency: inactive

COC(=O)C(C)Oc1ccc(Oc2ncc(C(F)(F)F)cc2Cl)cc1 (stereo not drawn)
Potency: inactive

[O-]/[N+](=N\O)c1ccccc1
Potency: inactive

CCCCC/C(C=O)=C\c1ccccc1
Potency: inactive

O=C1CCCCCCCCCCCN1
Potency: inactive

COc1ccccc1[N+](=O)[O-]
Potency: inactive

C=C(C)C(=O)O
Potency: inactive

CCCCCCCCCCCCc1ccccc1O
Potency: inactive

CCCCNC(=O)NS(=O)(=O)c1ccc(N)cc1
Potency: inactive

C[Si]1(C)O[Si](C)(C)O[Si](C)(C)O[Si](C)(C)O1
Potency: inactive

C=CCc1ccc(OC)c(OC)c1
Potency: inactive

NS(=O)(=O)c1cc2c(cc1Cl)NC=NS2(=O)=O
Potency: inactive

CCC[C@H](N[C@@H](C)C(=O)N1[C@H](C(=O)O)C[C@@H]2CCCC[C@@H]21)C(=O)OCC
Potency: inactive

CC1CCC2CC1C2(C)C (stereo not drawn)
Potency: inactive

O=C(c1cc(O)c(O)c(O)c1)c1ccc(O)c(O)c1O
Potency: inactive

CCC(C)OC(=O)c1ccc(O)cc1 (stereo not drawn)
Potency: inactive

CC1=C(/C=C/C(C)=C/C=C/C(C)=C/CO)C(C)(C)CCC1
Potency: inactive

OC(CCl)CCl
Potency: inactive

OCc1ccc(Cl)cc1Cl
Potency: inactive

O=C(c1ccccc1)c1ccc(O)c(O)c1O
Potency: inactive

CCCCCCCCCCCCCCCC[N+](C)(C)Cc1ccccc1
Potency: 410 nM (active)

CCCCC(CC)COC(=O)CS (stereo not drawn)
Potency: inactive

CC(C)OP(=O)(CP(=O)(OC(C)C)OC(C)C)OC(C)C
Potency: inactive

Cc1ccc(S(=O)(=O)NCl)cc1
Potency: inactive

CCCc1c(OCCCCc2nn[nH]n2)ccc(C(C)=O)c1O
Potency: inactive

COc1ccc([N+](=O)[O-])cc1N
Potency: inactive

Nc1ccc(S(=O)(=O)c2ccc(N)cc2)cc1
Potency: inactive

c1ccc2scnc2c1
Potency: inactive

CC(=O)OC/C=C(C)/C=C/C=C(C)/C=C/C1=C(C)CCCC1(C)C
Potency: inactive

CCCCCCCC=O
Potency: inactive

CCCCOCCOCCOC(C)=O
Potency: inactive
